From PubChem BioAssay AID1259343 (VanderVen Lab, College of Veterinary Medicine, Cornell …, 2017) come the findings set out here.

Each structure is given as a SMILES string. Hit rate of the full screen: of about 6,200 compounds, about 2,900 (47%) were called active. Cut-off read from the data, not from the text of the source: active = inhibition above about 50%; inactive = the rest. The set was probably picked from earlier hits. Some of the results follow.

This assay can be described thus: Mycobacterium tuberculosis growth inhibition, primary screen (AID 1259343). To be noted: inhibition: at 10 µM, active compounds read high; outcome: 10 uM.
As usually defined, the inhibition is the relative decrease from the control value, in per cent. As for `Cc1cc(=O)[nH]c(-n2nc(-c3cccs3)cc2NC(=O)CC(C)(C)C)n1`, the inhibition is -0.63% (inactive).
As for `Cc1nccn1CC(O)Cn1c2ccc(Cl)cc2c2cc(Cl)ccc21` (stereo not drawn), the inhibition was 66.4% (active).
Take `COC(=O)CCn1c(=O)c2c(nc3n(CCc4ccccc4)c(C)cn23)n(C)c1=O`: the inhibition is 2.78% (inactive).
Consider `NC(=O)c1c(NC(=O)CC23CC4CC(CC(C4)C2)C3)sc2c1CCC2`, for which the inhibition is 70.6% (active).
With `CS(=O)(=O)N=C1C=C(S(=O)(=O)c2ccccc2)C(=O)c2ccccc21`, the inhibition is 30.9% (inactive).
For `COc1ccc(Oc2ccc3c(C4CC4)noc3n2)c(F)c1`, the inhibition is 61.2% (active).
As to `Cc1nnc2n1N=CC=C(c1ccccc1)S2`, the inhibition is 54.6% (active).
As for `O=C(CCl)N1CCC(Cc2ccccc2)CC1`, the inhibition was -0.35% (inactive).
For the compound `CN(C(=O)c1ccccc1)c1nnc(C23CC4CC(CC(C4)C2)C3)s1`, the inhibition was 70% (active).
Turning to `O=C(O)c1sc(Br)c(I)c1I`, the inhibition is 7.67% (inactive).
Next, `CCOc1cc(S(=O)(=O)N2CCCCC2CC)ccc1Br` (stereo not drawn): -6.56% (inactive); `Cc1cc(C)c(C(O)c2ncc(-c3cccc4ccccc34)[nH]2)c(C)c1` (stereo not drawn): 78.9% (active).
Turning to `CC(C)(C)c1csc(NC(=O)c2ccc(Cl)s2)n1`, the inhibition was -24% (inactive).
Consider `Fc1ccc(Cn2nnc3c(=S)nc[nH]c32)cc1`, for which the inhibition was 101% (active).
Regarding `CCCS(=O)(=O)N1CC=C(c2c[nH]c3cc(F)ccc23)CC1`, the inhibition is 88.2% (active).
The result for `COc1ccc(OCCCCOc2ccccc2F)cc1` reads 57.2% (active); that for `Fc1ccc(/C=C/c2nnc(-c3ccccc3Cl)o2)cc1`, 42.9% (inactive).
Take `CC(=O)O[C@H]1CC[C@@]2(C)C(=CC[C@@H]3[C@H]2CC[C@]2(C)C(c4cccnc4)=CC[C@@H]32)C1`: the inhibition was 27.2% (inactive).
Take `Clc1cccc(OCOCOc2cccc(Cl)c2)c1`: the inhibition was 1.77% (inactive).
In the case of `O=C(/C=C/c1cc(C(F)(F)F)ccc1Cl)NCc1ccon1`, the inhibition is -0.62% (inactive).
For `O=C(OC1CCCC1)c1ccc(NC(=O)C2COCCO2)cc1` (stereo not drawn), the inhibition is 84.8% (active).
With `CN(Cc1ccc2cccc(O)c2n1)Cc1noc(C2CCC2)n1`, the inhibition was 98.5% (active).
The result for `CC(=O)Nc1ccc(OC/C=C/c2ccccc2)cc1` reads 87.3% (active); that for `CC(C)N1CCN(Cc2ccc(C#CC(C)(C)O)s2)CC1CCO` (stereo not drawn), 77.8% (active).
`O=C1N=c2ccccc2=C1N=Nc1nc(O)c(-c2c(O)[nH]c3ccccc23)s1`: the inhibition was -14% (inactive).
Next, `CSc1ccccc1NC(CNS(=O)(=O)c1ccccc1)c1ccccc1` (stereo not drawn): -10.3% (inactive).
Next, `O=C(OC1CCc2[nH]c3ncccc3c2C1)c1ccccc1` (stereo not drawn): -5.27% (inactive); `OCC1(Cc2ccccc2)CCCN(Cc2ccc(OC(F)(F)F)cc2)C1` (stereo not drawn): 20.7% (inactive).
Turning to `CCc1cc(=O)[nH]c(-n2nc(C)cc2NC(=O)C2CC(=O)N(c3ccc(C)c(C)c3)C2)n1` (stereo not drawn), the inhibition is 101% (active).
Next, `O=C(N/N=C1/CCSc2c(F)cccc21)c1ccccc1`: 38% (inactive); `COc1ccc(NCc2ccc(OC)c(Br)c2)cn1`: -17.8% (inactive); `COc1cccc(-c2ccccc2NC(=O)C2CCN(CC3CCCCC3)CC2)c1`: 89.8% (active).
For `CC(C)NS(=O)(=O)CCCOc1ccc2c(c1)OCO2`, the inhibition is 50.3% (active).
Regarding `CC(C)(C)c1ccc(C(=O)Nc2nnc(-c3cccnc3)o2)cc1`, the inhibition is 97.4% (active).
Next, `CCOc1ccc(N2C(=O)CSC2c2ccccc2N)cc1` (stereo not drawn): 90.3% (active); `CCOc1ccc(-c2ccc(=O)n(Cc3cc(C)ccc3C)n2)cc1`: -12.8% (inactive).
Turning to `CCCCCCCCCCCCC[N+](C)(C)Cc1ccccc1`, the inhibition was 70.2% (active).
Regarding `CC(C)OCCCNC(=O)Cc1cc(-c2ccc(F)cc2F)on1`, the inhibition was 36.4% (inactive).
The result for `Clc1ccc(OCCOC2OCCOC2OCCOc2ccc(Cl)cc2)cc1` (stereo not drawn) reads 76.8% (active); that for `CN(C)c1ccc(C=NNc2ccc(F)cc2F)cc1`, 14.3% (inactive); that for `O=C(Nc1ccc(Oc2ccccc2F)cc1)C1CCN(C(=O)C2=CCCC2)CC1`, 90.8% (active).
On to `Nc1nc2ccc(Oc3ccc4nc(N)sc4c3)cc2s1`, for which the inhibition was 21% (inactive).
Turning to `CC(NCc1ccc(C(C)(C)C)cc1)c1ccc(S(C)(=O)=O)cc1` (stereo not drawn), the inhibition is 59.5% (active).
For the compound `Cc1cc(=O)[nH]c(-n2nc(C)cc2NC(=O)C(C)C)n1`, the inhibition was 100% (active).
Next, `Cc1ccnc(Nc2ccc(NCCNC(=O)Nc3cccc(Cl)c3C)nn2)c1`: 36.1% (inactive); `Cc1nccc(-c2ccc(NC(=O)/C=C/c3csc(C)n3)cc2)n1`: 86.2% (active).
For `CC(=NNC(=O)c1ccoc1C)c1ccc2c(c1)Nc1ccccc1S2`, the inhibition is 75.1% (active).
Next, `Fc1ccc(-c2nnc(SCc3cc(Cl)c4c(c3)OCCO4)o2)cc1`: 95.4% (active); `Cc1ccccc1Cc1nnc(CN(CC(C)O)c2ccccc2)o1` (stereo not drawn): 80.1% (active).
`Cc1ccc(OCc2cc(C(=O)N3CCCC3c3nc4ccccc4s3)no2)cn1` (stereo not drawn): the inhibition was 81.4% (active).
For the compound `Nc1ccccc1Cc1ccc(O)cc1`, the inhibition was 30.5% (inactive).
As for `COc1cccc(-c2cc3c(Nc4ccc5c(c4)OCCO5)nccc3n2C)c1`, the inhibition was 61.1% (active).
Regarding `CC(C)c1cc(C(=O)N2C[C@@H]3[C@H](C2)[C@H]2CC[C@@H]3O2)cs1`, the inhibition was -8.56% (inactive).
For `CCOC(=O)c1cnn(Cc2ccc(C)cc2)c1N`, the inhibition was 71.9% (active).
Turning to `O=c1[nH]cc(F)c(=O)[nH]1`, the inhibition was 67.9% (active).
In the case of `O=C(c1ccccc1C(F)(F)F)N1CCC(c2nc(-c3ccc(Cl)cc3F)no2)CC1`, the inhibition is 15.5% (inactive).
Regarding `Cc1ccc(Cn2nnc3c(SCc4cccnc4)ncnc32)cc1`, the inhibition was 58.1% (active).
Turning to `Oc1c(C(c2ccc(F)cc2)N2CCOCC2)ccc2cccnc12` (stereo not drawn), the inhibition is 82.2% (active).
`CCOC(=O)c1c(C)c(C(=O)NCCC(C)C)c(C)n1Cc1ccccc1`: the inhibition was 56.4% (active).
For the compound `CC(C)(C)C1CCc2sc(C(=O)O)cc2C1` (stereo not drawn), the inhibition is -46.9% (inactive).
With `CCCc1cc(=O)[nH]c(-n2nc(C)cc2NC(=O)c2ccc(C)cc2)n1`, the inhibition was 101% (active).
In the case of `Oc1ccc2[nH]c(-c3ccccc3)nc2c1CN1CCCCC1`, the inhibition is 13.3% (inactive).
Take `COC(=O)c1cnc(Nc2nc(C(N)c3ccccc3Cl)cs2)nc1C(F)(F)F` (stereo not drawn): the inhibition is 94% (active).
